From the supplement of paper PMC12636033 come the findings set out here.

± gives the standard deviation of the averaged measurements. In all, about 33,000 sequences were measured (“E-score (rank enrichment, -0.5 to 0.5)”: median about -0.0028, highest 2% from about 0.23 on). Many of the other results were omitted from the sample, so the highest values are more common in it than they were.

For this assay, the system named is 2Sb-muMax20 (muMax20 with two 1,3-bis(methyl)benzene Cys staples, A13C/A17C and Q88C/A92C, C-terminal Lys). The experiment in a line: PBM 8-mer E-score (E-score (rank enrichment, -0.5 to 0.5)); higher = stronger preferential binding. On the procedure: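 Protein binding microarray (universal PBM chip covering all 10-mers in fixed probe flanks) with chemically synthesized human Max(13-93) bHLH-LZ analogs (not full-length Max) bearing noncanonical residues (hArg, Tha, Aib, Nle at 65) and aromatic Cys staples. Read-out per 8-mer (and its reverse complement): E-score (rank-based enrichment, -0.5 to 0.5) and Z-score of median probe intensity.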
On to CGAATGTA, for which the “PBM 8-mer E-score” value is 0.241 ± 0.011.
For CATATTAC the value was 0.146 ± 0.071.
The same measure for GCACGTGA: 0.241 ± 0.026.
The same measure for CGTGGGAC: 0.0245 ± 0.068; for AGGTAAAT: 0.0873 ± 0.074.
For the sequence ACGGAACT, the “PBM 8-mer E-score” value came to -0.0318 ± 0.08.
Consider AATATCCC, for which the “PBM 8-mer E-score” value stood at 0.245 ± 0.056.
With ACTCACTC, the “PBM 8-mer E-score” value was 0.00443 ± 0.03.
Regarding CCACCCCG, the “PBM 8-mer E-score” value was 0.0359 ± 0.026.
As for CCCCTAAA, the “PBM 8-mer E-score” value was determined as 0.0345 ± 0.052.
For CTAACTAA the value was 0.0585 ± 0.065; for CCGTATGC, -0.07 ± 0.043.
For TAGACAAA, the “PBM 8-mer E-score” value was 0.053 ± 0.034.
For ACGGTCTC the value was -0.174 ± 0.083.
For TGAATGCA the value was 0.167 ± 0.015; for GCACACAC, -0.0369 ± 0.062; for CTGCATTC, 0.0548 ± 0.014.
The same measure for TCCTACGA: -0.0774 ± 0.011.
On to GCTTATTA, for which the “PBM 8-mer E-score” value came out at 0.1305 ± 0.0011.
The same measure for AATAAAAA: 0.187 ± 0.046.
For GTTTACGA the value was 0.233 ± 0.0029.
Take TAACGTAA: the “PBM 8-mer E-score” value was -0.00578 ± 0.0029.
The same measure for CGCAGTAA: 0.0928 ± 0.087; for CACGTGGA: 0.383 ± 0.029; for AGACGTGA: 0.0177 ± 0.032.
For AAAACTGC the value was -0.0787 ± 0.029; for GACCGACC, -0.162 ± 0.012; for AATATGAA, 0.271 ± 0.004.
The same measure for ACCGTCAG: -0.115 ± 0.051; for AGGTACAA: 0.0983 ± 0.038; for CATACGAG: 0.039 ± 0.023.
On to ACTAGTAG, for which the “PBM 8-mer E-score” value turned out to be 0.113 ± 0.013.
For GAACACCC the value was -0.145 ± 0.022; for ATCTTACA, 0.075 ± 0.012.
For GCGTGGTA, the “PBM 8-mer E-score” value came out at 0.0782 ± 0.019.
The same measure for TCGAAAGA: 0.0439 ± 0.024.
With ACGCGCGC, the “PBM 8-mer E-score” value is 0.1365 ± 0.00093.
Take ACCTATCG: the “PBM 8-mer E-score” value was 0.13 ± 0.048.
As to ATAGGCAA, the “PBM 8-mer E-score” value was found to be 0.248 ± 0.061.
Regarding GGGTGTAA, the “PBM 8-mer E-score” value came to 0.0984 ± 0.049.
Consider CACCCCTG, for which the “PBM 8-mer E-score” value was found to be 0.0699 ± 0.055.
The same measure for CGAATGCG: -0.0308 ± 0.079; for CATGATAA: 0.262 ± 0.004; for AAGCGCTT: 0.309 ± 0.011.
Consider ATAACTAA, for which the “PBM 8-mer E-score” value worked out at 0.112 ± 0.031.
In the case of GACTGTCC, the “PBM 8-mer E-score” value was -0.111 ± 0.073.
On to ATCAAGCA, for which the “PBM 8-mer E-score” value was -0.0166 ± 0.023.
Consider GGGGATAC, for which the “PBM 8-mer E-score” value is 0.0267 ± 0.0099.
Turning to ACGTGGTC, the “PBM 8-mer E-score” value turned out to be 0.111 ± 0.0094.
For GCAGCTAC the value was -0.158 ± 0.016; for GGGAATAA, 0.273 ± 0.024.
As to CGTGGGCA, the “PBM 8-mer E-score” value came to 0.00349 ± 0.003.
For TAATGCTA the value was 0.231 ± 0.044.
For the sequence ATATTAAG, the “PBM 8-mer E-score” value is 0.0865 ± 0.0037.
Regarding CTTACGCC, the “PBM 8-mer E-score” value was determined as 0.0349 ± 0.067.
The same measure for CGGGGGTA: 0.0309 ± 0.084.
The same measure for ACATTTTA: 0.242 ± 0.054; for TCGGGCAA: -0.0563 ± 0.02; for AGTCATTG: 0.264 ± 0.034.
The same measure for ATACGCAA: 0.303 ± 0.0063.
As to ACGTGAGG, the “PBM 8-mer E-score” value stood at 0.0924 ± 0.012.
In the case of ACGAGCAA, the “PBM 8-mer E-score” value was 0.00429 ± 0.043.
The same measure for CTCCGTCC: -0.114 ± 0.018; for ATGCCATA: 0.246 ± 0.022.
For CGCAGACG the value was -0.0875 ± 0.1; for ACATGTAA, 0.217 ± 0.026; for AATATATT, 0.24 ± 0.054.
The same measure for AAGGTTCC: -0.178 ± 0.069; for CTACCCCA: 0.259 ± 0.021.
For ACCCCAAC, the “PBM 8-mer E-score” value is 0.217 ± 0.019.
On to ATAAACAT, for which the “PBM 8-mer E-score” value turned out to be 0.246 ± 0.014.
For AAGAGGCC the value was -0.129 ± 0.067; for TATGGGGA, 0.28 ± 0.014.
For the sequence ATCTGTCC, the “PBM 8-mer E-score” value is 0.0828 ± 0.032.
The same measure for AATACAAT: 0.105 ± 0.028; for AGATGATC: -0.147 ± 0.013; for CAAGTTTA: 0.151 ± 0.057.
Turning to GGCTACGA, the “PBM 8-mer E-score” value was -0.0832 ± 0.011.
For GCCCCGCA the value was 0.0269 ± 0.056; for CGCTGTTC, -0.0947 ± 0.036; for CATTGGAC, -0.164 ± 0.097.
Consider TGTTAACA, for which the “PBM 8-mer E-score” value turned out to be 0.301 ± 0.013.
For AGGTAGCA the value was 0.107 ± 0.065.
For ACGCTGCC the value was -0.0685 ± 0.038.
For AACAATAA the value was 0.133 ± 0.017.
As to GAGCCCGC, the “PBM 8-mer E-score” value was determined as -0.24 ± 0.016.
The same measure for ATTAACTA: 0.237 ± 0.012; for ACGCTTAC: -0.00865 ± 0.0059; for ATTCATAG: 0.0979 ± 0.039.
